Experimental findings from PubChem BioAssay (NCI) are described below.

About 83,000 compounds went through this panel and 20% of them were active in at least one assay; those are over-represented in the sample as a whole.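 96-well plates, one dose, 48 hours. Percent growth reported; active if below 10.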 A number with no mark means an inactive call. The source made the active and inactive calls.

This test concerns NCI-H226 lung. The test is described as follows: NCI-60 one-dose screen, 48 h (100 = growth as untreated, 0 = no growth, -100 = all killed). Conditions: 10 µM unless noted. Here is the method: Growth inhibition of the NCI-H226 human Non-Small Cell Lung tumor cell line is measured as a screen for anti-cancer activity. Cells are grown in 96 well plates and exposed to the test compound for 48 hours. Compounds are tested at a single concentration, which is 10^-5 M for most compounds. The reported endpoint is percent growth (GI% or GIPRCNT), where numbers from 0 - 100% represent growth inhibition, and numbers from -100% - 0 represent cell death. For example, a value of 40 represents 60% growth inhibition. A value of 0 means no net growth occurred over the course of the experiment. A value of -40 indicates 40% of cells at the beginning of the experiment died by the end of the experiment. A value of -100 means all cells are dead at the end of the experiment.
NCI-60 Human Tumor Cell Lines Screen was performed using the standard one-dose NCI protocol, which is described in more detail at https://dtp.cancer.gov/discovery_development/nci-60/default.htm.
Compounds with GIPRCNT values below 10 were considered active. Activity score was based on GIPRCNT using the following formula: […]
Score is 0 for GIPRCNT values of 100 or above, 50 for GIPRCNT values of 0, and 100 for GIPRCNT values of -100.
Turning to `ClCCN(CCCl)C(c1ccccc1)c1ccc(Cl)cc1` (stereo not given), the growth was 75.4%.

For `O=[N+]([O-])c1ccc2cnn(CSP(=S)(c3ccccc3)c3ccccc3)c2c1`, the growth was 77.4%.

Consider `CC1(C)N=C(N)N=C(N)N1c1cccc(C(=O)Nc2cccc(S(=O)(=O)F)c2)c1`, for which the growth is 99%.

For the molecule `Nc1ccc(N)c2c1Oc1ccccc1O2`, the growth is 84.5%.

As for `NC(Cc1ccc2c(c1)OCO2)c1ccc2c(c1)OCO2` (stereo not given), the growth is 105%.

Regarding `CCC[CH2][Sn]([CH2]CCC)([CH2]CCC)[O]C(=O)CC`, the growth is -58.9% (active).

Regarding `CSc1ccccc1NP1(=O)OCC(C)([N+](=O)[O-])CO1` (stereo not given), the growth was 98.4%.

As for `ClCCN(CCCl)c1nc(Cl)c(C2CC(c3ccccc3)=NN2c2ccccc2)s1` (stereo not given), the growth is 83.3%.

For the molecule `N#Cc1ncc(/N=C/c2ccc(N(CCCl)CCCl)cc2)s1`, the growth was -19.1% (active).

For `[O]=[Sn]([CH]1CCCCC1)[CH]1CCCCC1`, the growth is -74% (active).

As to `CCOc1cc(/C=N\Nc2nnc(C)n2N)c(C)cc1N(CCCl)CCCl`, the growth was 26.6%.

Consider `C=CC(O)CN1CC1CC` (stereo not given), for which the growth was 105%.

Regarding `CCC(C)[C@H]1O[C@]2(C=C[C@@H]1C)C[C@@H]1C[C@@H](C/C=C(\C)[C@@H](OC3C[C@H](OC)C(O[C@H]4C[C@H](OC)[C@@H](O)[C@H](C)O4)[C@H](C)O3)[C@@H](C)/C=C/C=C3\CO[C@@H]4[C@H](O)C(C)=C[C@@H](C(=O)O1)[C@]34O)O2` (stereo not given in full), the growth was -15.6% (active).

On to `CCN(CC)c1ccc(C=C2C(=O)NC(=S)NC2=O)cc1`, for which the growth is 85.5%.

On to `O=[N+]([O-])c1ccccc1N1CCNCC1`, for which the growth is 107%.

For the molecule `CC(=O)C1CCC2C3CC=C4CC(OC(=O)Cc5ccc(N(CCCl)CCCl)cc5)CCC4(C)C3CCC12C` (stereo not given), the growth was 94.6%.

For `Cc1ccc(C(=O)C2CN(C)CCC2(O)c2ccc(C)cc2)cc1` (stereo not given), the growth was 113%.

Take `N#C[Se]CCCNS(=O)(=O)C1CC2C=CC1C2` (stereo not given): the growth is -66.5% (active).

For `O=S(=O)(O)c1ccc(-c2ccc([As](=O)(O)O)cc2)cc1`, the growth was 110%.

As to `O=C(NCc1ccc([N+](=O)[O-])cc1)Nc1ccc(S(=O)(=O)F)cc1`, the growth was 63.7%.

For `CC1(C)N=C(N)N=C(N)N1c1ccc(OCCCCOc2ccc(S(=O)(=O)F)cc2)c(Cl)c1`, the growth was 29.6%.

As to `O=C1NC(=O)C(CN2C(=O)C3(c4ccccc42)[C@H](Cl)C(=O)N3c2ccccc2)C(=O)N1` (stereo not given in full), the growth is 76.4%.

With `CCOC(=O)C1(c2ccccc2)CCN(CC(=O)c2ccc(NC(C)=O)cc2)CC1`, the growth is 107%.

`C=CCC1(CC)C(=O)NC(=S)NC1=O`: the growth is 104%.

Turning to `COc1ccc(-c2ccc(OC)c(OC)c2OC)cc1`, the growth was 86.7%.

Consider `CC1(C)N=C(N)N=C(N)N1c1ccc(CCCCc2ccc(S(=O)(=O)F)cc2)cc1`, for which the growth is 36.8%.

On to `Cc1ccc(N)cc1[As]=[As]c1cc(N)ccc1C` (stereo not given), for which the growth is -93.2% (active).

`O=c1[nH]c2cc(Cl)ccc2n1C1CCN(CCCC(c2ccc(F)cc2)c2ccc(F)cc2)CC1`: the growth is 126%.

In the case of `CCCCn1cc(C(=O)/C(C#N)=C/c2cc3ccccc3nc2Cl)c2cc(OC)ccc21`, the growth was 84.3%.

Regarding `COc1ccc(C2=NN(c3ccccc3)C(c3sc(N(CCCl)CCCl)nc3Cl)C2)cc1` (stereo not given), the growth was 76.2%.

On to `N#CC1c2ccccc2C=CN1C(=O)c1ccc(N(CCCl)CCCl)cc1` (stereo not given), for which the growth is 78.2%.

On to `CC(=O)C1C(=O)N(C)C(=O)N(C)C1=O`, for which the growth was 95.4%.

Take `CC1(C)N=C(N)N=C(N)N1c1ccc(CCCCc2ccc(S(=O)(=O)F)cc2)c(Cl)c1`: the growth was 31.8%.

As to `CC(=O)Nc1ccc(C=C2C(=O)NC(=O)NC2=O)cc1`, the growth is 101%.

`C[C@]12CC[C@@H]3C4=C(CC[C@H]3[C@@H]1CC[C@@H]2O)CC(=O)CC4`: the growth is 94%.

On to `ClCCN(CCCl)c1ccc(/C=C\c2ccnc3ccccc23)cc1`, for which the growth is 69.1%.

`Cc1cc(CCl)c(C)cc1CCl`: the growth is 83.3%.

Turning to `O=[N+]([O-])c1cc([N+](=O)[O-])c(Cl)c(Cl)c1Cl`, the growth is 52.8%.

`Cc1ccccc1O`: the growth is 97%.

`CCCCNCCc1ccccn1`: the growth is 110%.
